# Assay results from ChEMBL document CHEMBL4513216, “Probing the Open Global Health Chemical Diversity Library for Multistage-Active Starting Points for Next-Generation Antimalarials” (ACS Infect Dis, 2020).
# Among all 65,000 compounds or so, about 2,100 (3.2%) showed an effect of 50% or more. The median lay at about -52%. Only a selection was taken, and strong results are over-represented in it overall.
# Tested on: Plasmodium falciparum
# Assay: Screen against P. falciparum Asexual Blood Stage (ABS), at 5uM
# Assay type: functional, Dd2
# Settings: tested at 5 uM
row,SMILES,INHIBITION [%]
1,COc1cc(F)ccc1-c1cc(N)ccn1,52.7
2,Cc1ccc(N(CCC#N)C(=O)CN2CCCC2c2cccs2)cc1 (stereo not given),13.3
3,CN(C)C(=O)CN1CCCC(c2nccnc2-c2cccc(Cl)c2)C1 (stereo not given),6.94
4,O=C(NCCn1cccn1)c1ccn(-c2cccc(F)c2)n1,-67.5
5,CCN(CC)c1ccc(NS(=O)(=O)c2cccnc2)cn1,59.3
6,CN(Cc1ccco1)[C@@H]1CN(CC2CCOCC2)[C@@H]2CCCO[C@H]12,-0.241
7,O=C(c1cc(Cl)c[nH]1)N1CCCC(c2cc(C(F)(F)F)[nH]n2)C1 (stereo not given),20.5
8,CC(C)(C)OC(=O)NC1CCCN(Cc2cccc(O)c2)C1 (stereo not given),51.7
9,CC(C)c1nnc(NC(=O)NCc2cccnc2NCCN(C)C)s1,-89.9
10,O=c1oc2ccccc2n1CCCN1CCCC1c1ccc(O)cc1 (stereo not given),54.1
11,Cn1cc(N2CC3(CCN(CC4CC4)CC3)OCC2=O)cn1,-53.1
12,CCC1c2ccccc2CCN1CCCS(C)(=O)=O (stereo not given),-4.08
13,Cc1cc(N2CCCN(c3nc(C)nc(C)c3C)CC2)ccn1,58
14,Cc1cccc(-c2nccnc2C2CCCN(C)C2)c1 (stereo not given),-10.8
15,CCCN(CCC)c1ncc(S(=O)(=O)c2ccc(C)cc2)c(N)n1,14.8
16,O=C1N(Cc2ccccc2F)CCCC12CCN(C1CCSCC1)C2 (stereo not given),34.2
17,c1ncc(-c2ccc(C3CNCCO3)nc2)cn1 (stereo not given),-94.8
18,CN1C(Cn2cccn2)C[C@@H]2CN(Cc3cnn(C)c3)CC[C@@H]21 (stereo not given in full),-48.5
19,O=C(NCCN1CCCCC1)c1ccn(-c2ccccc2)n1,-37.9
20,CCCN(CCC)c1ncc(S(=O)(=O)c2ccc(OC)cc2)c(N)n1,67.6
21,CCCN1C[C@@H]2CC[C@H]1CN(Cc1ccc(-n3cccn3)cc1)C2,30.8
22,O=C(C1CCC1)N1C[C@@H]2CN(Cc3ccncc3)C(=O)[C@@H]2C1,-74.3

row,SMILES,INHIBITION [%]
1,CC(C)NC(=O)[C@H]1C[C@@H]2[C@@H](C1)OCCN2Cc1cccs1,-20.5
2,CC(C)(C)c1nnnn1CC(=O)N(CCC#N)c1ccccc1,-55.4
3,CN1C(=O)CC(c2cnn(C)c2)C12CCN(C(=O)c1cscn1)CC2 (stereo not given),-21.4
4,CN(Cc1cncnc1)[C@@H]1CN(Cc2ccco2)C[C@@H]2CCCO[C@@H]21,-7.65
5,Cc1ccccc1-c1noc(CN2CCn3c(nnc3C3CC3)C2)n1,51.7
6,O=S(=O)(c1ccccc1)N1CCC2(CCCN2Cc2cccc(Cl)c2)C1 (stereo not given),18.8
7,CCCn1nccc1NC(=O)CN1CCc2cnc(C(C)C)nc2C1,-4.64
8,O=C(NCC(O)COc1ccccc1)Nc1nncs1 (stereo not given),-50.2
9,CCN1CCN(C(=O)CCc2c(C)noc2Cl)CC1,1.06
10,c1csc(CN2CC3(CCN(Cc4ccsc4)C3)C2)n1,-42.4
11,CN(Cc1cccc(C(N)=O)c1)c1ncc(C#N)cc1Cl,-76.1
12,CN(C)c1ccc(NC(=O)NCC2CCOC2)cn1 (stereo not given),33.3
13,OC1(CN2CCCCC2)CCN(c2ccc(C(F)(F)F)cn2)C1 (stereo not given),53.5
14,Cc1ccc(S(=O)(=O)N2CCc3nc(C4CCNCC4)ncc3C2)cc1,-51.4
15,CCCn1ccnc1CN1CCc2[nH]cnc2C1Cc1ccccc1 (stereo not given),66.5
16,Cc1cc(C)c2nc(CN3CC[C@@H](O)C3)cc(O)c2c1,-6.9
17,O=S(=O)(c1cccs1)N1Cc2nc(CN3CCCC3)oc2C1,-84.5
18,Cc1cc(C)nc(N(C)CCN(C)C2CCCC2)n1,28
19,CCN(CCO)C[C@@H]1CN(C(=O)c2ccc(C)s2)C[C@@H]1CO,-69.5
20,CC(=O)N1CCC(NC(=O)N(C)Cc2c(C)noc2C)CC1,51.4
21,Cc1cc(CCC(=O)NCc2ncc[nH]2)ccc1Br,-116
22,O=C(NCC1CCN(CCc2ccccc2)C1)c1cc(Cl)c[nH]1 (stereo not given),65.1

row,SMILES,INHIBITION [%]
1,NC(=O)CN1CCC(c2cncc(-c3cccc(Cl)c3)n2)CC1,67.6
2,Cc1ccc(OCCN2CCCC(c3cc(C(N)=O)[nH]n3)C2)cc1 (stereo not given),-109
3,CC1(C)[C@@H]2CC=C(CN3CCCn4nc(C(=O)NCCO)cc4C3)[C@H]1C2,-43.4
4,O=C1CC(c2ccncc2)C2(CCN(CCc3ccccc3)CC2)N1 (stereo not given),-55.3
5,Cc1cc(-c2nccs2)nc(C2CCN(Cc3ccncc3)CC2)n1,-25.9
6,Cn1ccnc1CN1CCC(c2ccnc(-c3cccc(O)c3)c2)C1 (stereo not given),30.7
7,CCc1nnc2n1CCN(CC(=O)N1CCc3ccccc3C1)C2,-13.9
8,CCC(CC)C(=O)NCc1cn2cc(Br)ccc2n1,1.4
9,COc1cccc([C@H]2CN(C(=O)c3ccccc3)[C@@H]3CCCN[C@H]23)c1,56.5
10,Cn1ccnc1CCNC(=O)C1CCCN(Cc2cccc(F)c2)C1 (stereo not given),59.3
11,COc1ccccc1CN1CC(OC)CN(C(=O)OCC(C)C)CC1=O (stereo not given),-40.4
12,COc1cc(CNCCc2cc(F)cc3c2OCOC3)cc(OC)c1,31.1
13,O=C(NC1CCCC1)c1ccnc(C2CCNCC2)c1,-131
14,CN(C)CCCNC(=O)c1ccc(N(C)S(C)(=O)=O)cc1Cl,-70.5
15,CCn1ccnc1CN1CCCN(C(=O)c2ccnc(C)n2)CC1,-61.7
16,CS(=O)(=O)c1ccc(CN2C[C@@H]3CC[C@H]2CN(c2ncccn2)C3)cc1,-136
17,Cc1nccc(N[C@H]2CN(CC(C)(C)N3CCOCC3)C[C@@H]2C2CC2)n1,63.5
18,O=S(=O)(c1ccc(Cl)s1)N1CCN(Cc2nc(-c3ccco3)cs2)CC1,-66
19,Cn1cc(CNCC(c2ccc(Cl)cc2)n2cccn2)cn1 (stereo not given),18.1
20,c1ccc2c(c1)N(CC1CCOC1)CC21CCN(c2cnccn2)CC1 (stereo not given),69.9
21,Cc1ccc(C(=O)N2CCC3(CC2)CC(N2CCOCC2)C3)cc1,-158
22,c1cncc(-c2ccc3c(c2)CCC32CCN(Cc3nccs3)CC2)c1,49.1

row,SMILES,INHIBITION [%]
1,CCNC(=O)[C@@H]1C[C@H](N)CN1Cc1ccc(-c2cc[nH]n2)o1,-81.2
2,Cc1csc2c(N3CCC(NCCc4ccnn4C)CC3)ncnc12,-18.8
3,O=C(NCCNc1cc(N2CCCC2)cnn1)Nc1ccccc1F,-93.6
4,CCn1ncc(-c2cc(C(F)(F)F)nc(N3CCC(N)CC3)n2)c1C,65.2
5,COCC(=O)NC(c1ccc(Cl)cc1)C(F)(F)F (stereo not given),7.67
6,O=C(CC1CC1)N1CC[C@H]2[C@@H]1CCC(=O)N2c1cccnc1,-27.5
7,COc1ccccc1CCNC(=O)CN1CCCC1c1noc(C)n1 (stereo not given),-3.9
8,Cc1ccc(CN2CCc3c(nnn3C)C2COCc2ccccc2)s1 (stereo not given),-109
9,Clc1ccc(CNc2cnn(CCN3CCOCC3)c2)cc1Cl,-55.6
10,CC(=O)N[C@@H]1CN(C2CCN(c3ccccc3F)CC2)C[C@H]1C(C)C,-24.8
11,N#CC1(C(=O)N2CCOC(c3ccc(Cl)cc3)C2)CCCC1 (stereo not given),-11.4
12,O=C(c1ccccn1)N1CCC2(COc3ncccc3S(=O)(=O)N2)C1 (stereo not given),-69.3
13,CN1CCCc2cc(-c3cncn3CCNC3CCS(=O)(=O)C3)ccc21 (stereo not given),-79.3
14,CC(C)Nc1nc(N2CCCC2)nc2c1CN(S(C)(=O)=O)CC2,50.6
15,COc1ccc(NC(=O)CNc2ccc(Br)cc2F)cc1,-68.8
16,O=C1CC(NCc2ncc[nH]2)CN1CCc1cccc(Cl)c1 (stereo not given),-17.4
17,Cc1cc(CN2CCN(C(=O)NC(C)c3cccnc3)CC2)no1 (stereo not given),49.7
18,Cn1cc(CNC2CCc3c(ccc(=O)n3Cc3cccnc3)C2)cn1 (stereo not given),-48.3
19,CCn1ccnc1CNCC(c1ccc(C)s1)N1CCOCC1 (stereo not given),54.1
20,CC(C)c1nccn1-c1cccc(C2CCCN(S(=O)(=O)N(C)C)C2)n1 (stereo not given),-73.6
21,COCC(=O)N1C[C@H]2CCC[C@@]2(COC)C1,-47.2
22,CN(C)c1nccc(N2CCO[C@H]3CN(Cc4nccn4C)C[C@H]32)n1,-73.7

row,SMILES,INHIBITION [%]
1,CC(C)Oc1cccc(CNC(Cc2ccsc2)c2nccs2)c1 (stereo not given),-29.2
2,CCc1nc(C2CCCN2CCS(=O)(=O)c2ccccc2)no1 (stereo not given),60
3,Cc1ccc(C(=O)N2CCc3ncnc(-c4cnn(C)c4)c3CC2)o1,-34.2
4,N#Cc1cn(C2CC2)c(=O)n(CC(O)c2ccc(F)cc2)c1=O (stereo not given),44.7
5,Cc1nc(CN2CCc3ncnc(-c4cccnc4)c3CC2)cs1,-30.7
6,COCC1c2c(cnn2C)CCN1C(=O)c1cscn1 (stereo not given),-109
7,CN(C)CCNc1ncccc1CNC(=O)Nc1cc(F)cc(F)c1,55
8,CCCn1nccc1-c1cc(C2CCN(S(C)(=O)=O)CC2)ccn1,-114
9,COc1cccc(CNC2CCSC2)c1OC (stereo not given),-18.4
10,Cc1cccc(CN(Cc2cccnc2)C2CC(C)(C)NC(C)(C)C2)n1,42.9
11,COCC(=O)N1CCCn2c(CN3CCCC3)nnc2C1,-108
12,Cc1cc2[nH]c(=O)oc2cc1S(=O)(=O)N1C[C@@H](N(C)C)[C@H](C(C)C)C1,-101
13,CCN(CC)C(CNS(=O)(=O)NCc1ccccc1)c1ccco1 (stereo not given),67
14,Cc1noc(C)c1CN1C(=O)[C@@H]2CC[C@H]1CN(Cc1cccnc1N)C2,-49.1
15,O=C(CCn1cccn1)NCCOc1ncc(Cl)cc1Cl,18.7
16,CN(C)C(=O)N1CC2(CCNCC2)c2cc(Cl)ccc21,25.5
17,CN(C)CCNC(=O)c1nc2c(s1)CCCN2C(=O)C1CC1,25.4
18,COc1cccc(CN2CC(=O)N(c3ccccc3C)CC2C)c1OC (stereo not given),53.8
19,Cc1cc(C(=O)N(C)Cc2cnn(C)c2C)n(C)n1,-72.2
20,O=C(c1ccco1)N1CCCC(c2cc(C(F)(F)F)n3ncnc3n2)C1 (stereo not given),4.5
21,COc1cc(CNCCc2cnn(C)c2)cc2c1OCCO2,-7.17
22,NC(=O)NCC(=O)N1C[C@@H]2CC[C@H]1CN(Cc1ccccc1)C2,-9.53
